# According to PubChem BioAssay (NCATS):
# Results filed as inconclusive are left out. Active and inactive are the calls of the source. Unless noted, calls come from the whole dose curve.
# Columns and labels:
# [1] = qHTS for Inhibitors of the Functional Ribonucleoprotein Complex (vRNP) of Lassa (LASV) Arenavirus: Viability assay - alamar blue signal for LASV Primary Screen (AID 1347083; calls by dose curve; tested in HEK293 reporter line; note: nearly all actives have a fitted effect of over 80% in size; note: potency is the fitted concentration of half-maximal effect)
# [2] = qHTS for Inhibitors of the Functional Ribonucleoprotein Complex (vRNP) of Lymphocytic Choriomeningitis Arenaviruses (LCMV): Viability assay - alamar blue signal for LCMV Primary Screen (AID 1347085; calls by dose curve; tested in HEK293 reporter line; note: nearly all actives have a fitted effect of over 80% in size; note: potency is the fitted concentration of half-maximal effect)
# [3] = target: Nucleoprotein (Lymphocytic choriomeningitis virus (strain Armstrong)) (UniProt P09992); test: qHTS for Inhibitors of the Functional Ribonucleoprotein Complex (vRNP) of Lymphocytic Choriomeningitis Arenaviruses (LCMV): LCMV Primary Screen - GLuc reporter signal (AID 1347086); note: nearly all actives have a fitted effect of over 70% in size; note: potency is the fitted concentration of half-maximal effect; for activity change, negative = inhibition: % is set by controls: 0 for no effect and ±100 for the full control effect
# [4] = Cytotoxicity counterscreen for inhibitors of SARS-CoV-2 cell entry (AID 1645845); note: nearly all actives have a fitted effect of over 50% in size
# Summary of the method: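 HEK293-ACE2 cells (Expi293F stably expressing human ACE2) seeded overnight, then compound for 1 h plus 48 h at 37C. Viability as ATP content by luminescence; normalized to wells with cells and media-only wells.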
# [5] = Primary qHTS to identify inhibitors of SARS-CoV-2 cell entry (AID 1645846); settings: activity change, negative = inhibition: at 57.1 µM (top of the series) unless noted; note: nearly all actives have a fitted effect of over 45% in size; note: potency is the fitted concentration of half-maximal effect
# Summary of the method: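 HEK293 cells stably expressing human ACE2, pre-treated 1 h with compound, then infected with MLV particles pseudotyped with Wuhan-Hu-1 spike (C-terminal 19-aa truncation). Luciferase luminescence after 48 h at 37 °C, normalised to spike PP and bald PP.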
# [6] = Confirmatory qHTS to identify inhibitors of SARS-CoV-2 cell entry (AID 1645844); note: potency is the fitted concentration of half-maximal effect; nearly all actives have a fitted effect of over 45% in size
# Summary of the method: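 HEK293-ACE2 cells were pretreated 1 h with compound, then infected with MLV-based pseudoparticles bearing C-terminally truncated Wuhan-Hu-1 spike for 48 h at 37C; luciferase luminescence normalized to spike PP and bald PP wells.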
# [7] = VSVG counterscreen qHTS to identify inhibitors of SARS-CoV-2 cell entry (AID 1645847); note: potency is the fitted concentration of half-maximal effect; nearly all actives have a fitted effect of over 65% in size
# Summary of the method: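 HEK293-ACE2 cells (Expi293F, human ACE2) pretreated 1 h with compound, then infected with MLV-based VSV-G pseudotyped particles for 48 h at 37 C; luciferase luminescence normalized to VSV-G PP and bald PP wells.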
# Nucleoprotein (Lymphocytic choriomeningitis virus (strain Armstrong)), sequence (P09992 whole entry, looked up): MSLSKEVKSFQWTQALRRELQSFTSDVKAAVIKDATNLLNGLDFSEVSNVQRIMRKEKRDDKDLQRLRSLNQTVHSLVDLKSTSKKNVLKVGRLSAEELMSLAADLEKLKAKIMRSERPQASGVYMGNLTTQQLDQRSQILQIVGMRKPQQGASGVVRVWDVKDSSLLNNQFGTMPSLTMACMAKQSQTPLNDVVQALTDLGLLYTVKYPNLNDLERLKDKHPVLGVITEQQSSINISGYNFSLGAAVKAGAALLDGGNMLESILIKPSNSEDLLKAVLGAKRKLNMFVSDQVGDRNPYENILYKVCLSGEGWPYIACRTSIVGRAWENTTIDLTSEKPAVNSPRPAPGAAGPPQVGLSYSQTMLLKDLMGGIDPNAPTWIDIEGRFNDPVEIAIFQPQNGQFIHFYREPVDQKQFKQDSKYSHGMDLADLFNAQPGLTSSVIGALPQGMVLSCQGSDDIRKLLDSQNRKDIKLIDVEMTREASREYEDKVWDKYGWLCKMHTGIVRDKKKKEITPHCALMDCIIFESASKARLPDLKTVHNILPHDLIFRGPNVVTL
compound,measurement,setting,value
C=C1CCC2[C@](C)(CO)[C@H](O)CC[C@@]2(C)[C@@H]1/C=C/C1=CCOC1=O (stereo partly drawn),Potency,[1],inactive
same,Potency,[2],inactive
O=C(O)CO.[NH2-].[NH2-].[Pt+2],Potency,[1],inactive
same,Potency,[2],inactive
C=Cc1ncc(OC)c2c1[nH]c1ccccc12,Potency,[1],inactive
same,Potency,[2],inactive
Oc1ccc(C2=Cc3ccc(O)cc3OC2)cc1,Potency,[1],24.3 µM (active)
C[C@H]1[C@H](O)O[C@@H]2O[C@@]3(C)CC[C@@H]4[C@H](C)CC[C@@H]1[C@@]24OO3,Potency,[1],10 µM (active)
same,Potency,[2],15.8 µM (active)
CC[C@H]1OC(=O)[C@H](C)[C@@H](O[C@H]2C[C@@](C)(OC)[C@@H](O)[C@H](C)O2)[C@H](C)[C@@H](O[C@@H]2O[C@H](C)C[C@H](N(C)C)[C@H]2O)[C@](C)(O)C[C@H](C)C(=NOCOCCOC)[C@H](C)[C@@H](O)[C@]1(C)O,Potency,[1],inactive
same,Potency,[2],inactive
CC(Cc1ccccc1)(NC(=O)CN)c1ccccc1 (stereo not drawn),Potency,[1],inactive
same,Potency,[2],inactive
COc1cc2c(cc1O)CCC1C2CC[C@@]2(C)C1CC[C@@H]2O (stereo partly drawn),Potency,[1],5.44 µM (active)
COc1cc2cc(c1Cl)N(C)C(=O)CC(OC(=O)C(C)N(C)C(C)=O)C1(C)OC1C(C)C1CC(O)(NC(=O)O1)C(OC)C=CC=C(C)C2 (stereo not drawn),Potency,[1],inactive
same,Potency,[2],inactive
same,Potency,[3],inactive
O=C(C=Cc1ccc(CN(CCO)CCc2c[nH]c3ccccc23)cc1)NO,Potency,[1],1.37 µM (active)
same,Potency,[2],1.37 µM (active)
CCCCCN=C(N)NN=Cc1c[nH]c2ccc(OC)cc12,Potency,[1],6.11 µM (active)
same,Potency,[2],10.9 µM (active)
O=C(O)C=Cc1ccc(O)c(O)c1,Potency,[1],43.2 µM (active)
O=C1NC(=O)[C@@H](c2cn3c4c(cccc24)CCC3)[C@H]1c1c[nH]c2ccccc12,Potency,[1],2.17 µM (active)
same,Potency,[2],4.32 µM (active)
CNC1CCC(N(Cc2cccc(-c3ccncc3)c2)C(=O)c2sc3c(F)ccc(F)c3c2Cl)CC1 (stereo not drawn),Potency,[1],7.69 µM (active)
same,Potency,[2],5.44 µM (active)
CCN(CC)CCNC(=O)COc1ccc(Cl)cc1,Potency,[1],inactive
same,Potency,[2],inactive
O=C(O)CO,Potency,[1],inactive
same,Potency,[2],inactive
CC(C)C[C@@H]1NC(=O)[C@H](Cc2ccccc2)N(C)C(=O)[C@H](C)NC(=O)c2ccccc2NC(=O)[C@H](Cc2ccc(O)cc2)N(C)C1=O,Potency,[1],8.91 µM (active)
CN[C@@H]1C[C@H]2O[C@@](C)([C@H]1OC)n1c3ccccc3c3c4c(c5c6ccccc6n2c5c31)C(=O)N[C@H]4O,Potency,[1],0.355 µM (active)
same,Potency,[2],2.73 µM (active)
CC(=CCOc1ccc2ccc(=O)oc2c1)C1=CC(=O)C(C)(C)O1,Potency,[1],inactive
same,Potency,[2],inactive
C[C@@H](Oc1ccc2[nH]nc(C=Cc3cnn(CCO)c3)c2c1)c1c(Cl)cncc1Cl,Potency,[1],24.3 µM (active)
same,Potency,[2],27.3 µM (active)
C/C=C/c1ccc(OC(C)[C@@H](O)c2ccc(O)c(OC)c2)c(OC)c1 (stereo partly drawn),Potency,[1],inactive
same,Potency,[2],inactive
CC(=O)OCC(=O)[C@@]12N=C(C)O[C@H]1C[C@H]1[C@@H]3CCC4=CC(=O)C=C[C@]4(C)[C@@H]3[C@@H](O)C[C@@]12C,Potency,[1],inactive
same,Potency,[2],inactive
CC(C=CC1=C(C)CCCC1(C)C)=CC=CC(C)=CC(=O)Nc1ccc(O)cc1,Potency,[1],44.4 µM (active)
same,Potency,[2],44.4 µM (active)
COc1cc(C)ccc1O,Potency,[1],inactive
same,Potency,[2],inactive
O=C(OCCOCCO)c1ccccc1Nc1cccc(C(F)(F)F)c1,Potency,[1],inactive
same,Potency,[2],inactive
CC(=O)OC1CC2(O)C3CCC4CC(O)CCC4(C)C3CCC2(C)C1C1=CC(=O)OC1 (stereo not drawn),Potency,[1],0.282 µM (active)
same,Potency,[2],0.316 µM (active)
C=C1C(=O)C=C[C@]2(C)C[C@@H]3OC(=O)[C@](C)(O)[C@H]3C[C@@H]12,Potency,[1],14.1 µM (active)
C=C1C(=O)O[C@@H]2C[C@@H](C)[C@@H]3C=CC(=O)[C@@]3(C)[C@@H](OC(C)=O)[C@H]12,Potency,[1],4.47 µM (active)
same,Potency,[2],4.47 µM (active)
CO[C@H]1C[C@@H]2CC[C@@H](C)[C@@](O)(O2)C(=O)C(=O)N2CCCC[C@@H]2C(=O)O[C@H]([C@H](C)C[C@@H]2CC[C@H](OP(C)(C)=O)[C@H](OC)C2)CC(=O)[C@H](C)C=C(C)[C@@H](O)[C@@H](OC)C(=O)[C@H](C)C[C@H](C)C=CC=CC=C1C,Potency,[1],0.0109 µM (active)
same,Potency,[2],0.0153 µM (active)
CCCCC1CCC(=O)O1 (stereo not drawn),Potency,[1],inactive
same,Potency,[2],inactive
COC1C(O)C(C)OC(OC2CCC3(C)C(CCC4C3C(O)CC3(C)C(C5=CC(=O)OC5)CCC43O)C2)C1O (stereo not drawn),Potency,[1],0.251 µM (active)
same,Potency,[2],0.355 µM (active)
O=c1[nH]c(=O)n([C@H]2C[C@@H](O)[C@@H](CO)O2)cc1F,Potency,[1],5.44 µM (active)
same,Potency,[2],7.69 µM (active)
C[C@@H]1[C@H](O)[C@@H](C)C=CC=CC=CC=CC=CC=CC=C[C@H](O[C@@H]2O[C@H](C)[C@H](O)[C@H](N)[C@@H]2O)C[C@@H]2O[C@](O)(C[C@@H](O)C[C@@H](O)[C@H](O)CC[C@@H](O)C[C@@H](O)CC(=O)O[C@H]1C)C[C@H](O)[C@@H]2C(=O)O,Potency,[1],10.9 µM (active)
same,Potency,[2],8.63 µM (active)
same,Potency,[3],4.85 µM (active)
Cn1cc(-c2cnn3c(N)c(Br)c([C@H]4CCCNC4)nc23)cn1,Potency,[1],1.22 µM (active)
same,Potency,[2],1.53 µM (active)
same,Potency,[3],2.73 µM (active)
FC(F)(F)c1ccc(Nc2nc3ccc(Oc4ccnc(-c5ncc(C(F)(F)F)[nH]5)c4)cc3[nH]2)cc1,Potency,[1],6.11 µM (active)
same,Potency,[2],1.37 µM (active)
same,Potency,[3],3.85 µM (active)
same,Potency,[4],inactive
same,Potency,[5],31.6 µM (active)
C=CC1CN2CCC1CC2c1[nH]c2ccccc2c1CCO (stereo not drawn),Potency,[1],inactive
same,Potency,[2],inactive
same,Potency,[3],inactive
NCC(=O)Nc1ccc(-n2nc(C(F)(F)F)cc2-c2ccc3c(ccc4ccccc43)c2)cc1,Potency,[1],19.3 µM (active)
same,Potency,[2],10.9 µM (active)
same,Potency,[3],1.72 µM (active)
same,Potency,[6],15.2 µM (active)
same,Potency,[7],6.07 µM (active)
CCc1c2c(nc3ccc(O)cc13)-c1cc3c(c(=O)n1C2)COC(=O)[C@]3(O)CC,Potency,[1],0.109 µM (active)
same,Potency,[2],0.243 µM (active)
same,Potency,[3],0.217 µM (active)
same,"activity change, negative = inhibition",[5],-97.1%
